Rows were chosen to be rich in hits. Some 0.99% of all compounds tested hit in one or more screens of this group.
Cdc25B block: inhibitors of human Cdc25B phosphatase | 0.1% of 65,000 active | recombinant Cdc25B, OMFP fluorescence Ex485/Em525 | inhibition, %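 (compounds tested at 10 µM final in the well)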 | P30305 | AID 368; in the data active means inhibition above about 50%
Target sequence (P30305 whole entry, looked up): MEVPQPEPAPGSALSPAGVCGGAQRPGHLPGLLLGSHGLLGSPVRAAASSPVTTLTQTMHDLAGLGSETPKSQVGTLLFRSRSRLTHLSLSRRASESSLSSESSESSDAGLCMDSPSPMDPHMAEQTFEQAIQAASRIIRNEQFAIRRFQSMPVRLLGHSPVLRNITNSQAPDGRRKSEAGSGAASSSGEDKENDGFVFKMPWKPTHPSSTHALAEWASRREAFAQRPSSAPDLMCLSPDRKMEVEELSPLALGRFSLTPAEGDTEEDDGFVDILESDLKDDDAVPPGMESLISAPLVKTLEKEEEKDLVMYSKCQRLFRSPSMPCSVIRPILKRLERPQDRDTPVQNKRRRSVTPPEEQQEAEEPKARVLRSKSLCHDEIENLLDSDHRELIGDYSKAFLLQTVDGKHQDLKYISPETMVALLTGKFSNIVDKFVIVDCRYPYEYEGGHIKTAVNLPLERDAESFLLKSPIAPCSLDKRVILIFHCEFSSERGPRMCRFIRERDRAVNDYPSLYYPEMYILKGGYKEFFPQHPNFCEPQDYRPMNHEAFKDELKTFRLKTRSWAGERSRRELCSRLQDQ
Hsp90 block: displaces geldanamycin probe from tumor Hsp90; NCI-N417 lysate Hsp90, Cy3B-geldanamycin FP displacement; 0.35% of 64,000 active; P07900; inhibition, % at 30 µM;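 active means inhibition above 50%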;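 further: 0% = tracer plus lysate wells and 100% = tracer alone without lysate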
ROCK2 blocker: inhibitors of human Rho kinase 2. O75116. purified ROCK2, Kinase-Glo ATP depletion luminescence. inhibition, % at 6 µM. 0.35% of 60,000 active;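 active means inhibition above the screen-wide mean inhibition plus 3 SD, cut at about 18% in these data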;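 further: plate controls were DMSO wells for no effect and Y-27632 control wells after no-enzyme background subtraction for full effect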
SKBR3 24h inh: SK-BR-3 proliferation inhibitors. SK-BR-3 viability, CellTiter-Glo ATP luminescence, 24 h; stronger effect = lower value. viability, % at 10 µM. 0.47% of 41,000 active. AID 847;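 active means viability at or below the median of all test compounds minus 3 SD, in both replicates if run twice, cut at about 45% in these data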;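 further: 100% = median untreated cell wells and 0% = median positive control drug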
PKA kinase inh: inhibitors of human protein kinase A; P17612; PKA Kemptide phosphorylation, Kinase-Glo ATP luminescence; inhibition, % at 6 µM; 0.1% of 65,000 active;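 active means inhibition above the screen-wide mean inhibition plus 3 SD, cut at about 21% in these data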
MKP-1 inh: human dual specificity phosphatase 1 inhibition; 0.15% of 65,000 active; AID 374; inhibition, %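 (compounds tested at a single concentration somewhere between 10 and 100 µM)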; recombinant MKP-1, OMFP hydrolysis fluorescence;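 active means inhibition above about 50%, limit read from the data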;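 further: 0% = DMSO max control wells and 100% = wells with enzyme stopped by NaOH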
Numbers without * were called inactive; x = no result shown.

SMILES | Cdc25B block | Hsp90 block | ROCK2 blocker | SKBR3 24h inh | PKA kinase inh | MKP-1 inh
Cn1cccc1Cc1nnc(SCC(=O)Nc2ccc(F)cc2)n1CCc1ccccc1 | -12.1 | -6.0 | 2.0 | x | 5.3 | 13.9
CN(C)CCCNc1ccc(N(O)O)c2cccnc12 | x | 6.8 | x | x | x | x
c1ccc(CCCNc2ncnc3nc[nH]c23)cc1 | -9.7 | -0.5 | 7.9 | x | 21.5* | 3.9
CCOc1ccc(CC(=O)Nc2c(C(N)=O)oc3ccccc23)cc1OCC | -1.9 | -2.0 | -2.9 | 34.0* | -3.1 | -7.1
COc1ccc(N(CN2C(=O)C3C4C=CC(C4)C3C2=O)C(=O)c2ccco2)cc1 (stereo not given) | 31.9 | -1.6 | -9.9 | 100.3 | 0.5 | 28.4
CCCc1oc2c(c(=O)c1CC)C(=O)CC(C)(C)C2 | -11.7 | 2.3 | -2.2 | x | 0.7 | 14.2
O=C1NCCCc2c1oc1ccc(O)cc21 | 50.4* | 2.4 | 8.7 | 91.6 | -1.4 | -2.6
CC(=O)c1ccc(NC(=O)CSc2nnc(Cc3cccn3C)n2-c2ccc(F)cc2)cc1 | -8.1 | 87.3* | 2.3 | x | 3.2 | 16.6
CCN(CC)CCNC(=O)CCCCn1c(=S)[nH]c2c([nH]c3ccc(OC)cc32)c1=O | 5.8 | 0.2 | 29.5* | x | 12.9 | 0.5
O=C(CN1C(=O)C2C3C=CC(C3)C2C1=O)Nc1ccc2c(c1)OCCO2 (stereo not given) | -1.3 | -2.5 | 0.0 | 32.0* | 1.0 | -7.8
CCOC(=O)CNC(=O)CNC(=O)c1ccc(OC)cc1 | 6.0 | 2.4 | -14.8 | 91.2 | -1.7 | -1.7
N=S(=O)(O)Cc1noc2ccccc12 | x | 1.5 | x | x | x | x
CCOc1ccc(S(=O)(=O)N2CCN(c3ccc(OC)cc3)CC2)c2cccnc12 | -4.4 | -1.7 | 3.3 | 76.7 | 5.2 | 13.2
CCOC(=O)c1ccc(NCc2ccc3c(c2)OCO3)cc1 | -11.5 | -1.2 | 4.2 | 43.1* | 8.9 | -6.0
O=C(NCC1CCCO1)c1ccc(C(=O)NCC2CCCO2)cc1 (stereo not given) | -5.1 | -0.2 | 8.4 | 103.4 | 6.8 | -13.5
Cc1cccc(NC(=O)c2c(O)c3cccc4c3n(c2=O)CCC4)n1 | -16.8 | 50.3* | 1.5 | x | 9.9 | 11.0
Nc1nc(OCC(F)(F)F)cc(Oc2ccccc2F)n1 | -5.8 | 1.1 | -2.2 | x | -7.0 | 4.1
[N-]=[N+]=Nc1ccc(C(=O)CSC[C@H](NC(=O)CC[C@H](N)C(=O)O)C(=O)NCC(=O)O)cc1 | x | 2.1 | x | x | x | x
O=C(CCCOc1ccccc1)Nc1ccncc1 | -2.5 | -0.1 | 33.1* | 56.1 | 30.2* | -5.4
c1nc(N2CCCC2)c2[nH]cnc2n1 | x | x | x | x | 21.6* | x
Nc1cc(Cl)ccc1Oc1ccccc1 | 8.2 | 1.1 | 1.7 | 99.5 | 1.1 | -1.8
COC(=O)/C=C/S(=O)(=O)c1ccc(NC(C)=O)cc1 | -1.6 | -2.6 | 4.4 | 2.1* | 6.9 | 6.6
COc1ccc(-n2nc3c(c2NC(=O)c2ccc(Br)cc2)CS(=O)C3)cc1 (stereo not given) | -2.9 | 54.7* | 2.7 | x | -6.4 | 2.6
c1cncc(-c2nc(-c3ccc4c(c3)OCO4)cs2)c1 | -13.7 | -0.2 | x | x | -2.2 | -20.8
COc1ccc2[nH]c3ccccc3c2c1 | 7.6 | 0.4 | 2.1 | x | -0.1 | 3.1
SMILES | Cdc25B block | Hsp90 block | ROCK2 blocker | SKBR3 24h inh | PKA kinase inh | MKP-1 inh
OCC1NC[C@@H](O)C(O)[C@@H]1O (stereo not given in full) | x | -2.3 | x | x | x | x
CCOc1ccc(S(=O)(=O)Nc2cc(Sc3ncn[nH]3)c3oc(=O)sc3c2)cc1 | 20.5 | 53.9* | 2.7 | 88.1 | 2.0 | 9.1
C(=N\c1nc2ccccc2n1CCN1CCCCC1)/c1cccs1 | 0.3 | -5.1 | 19.3* | 76.9 | 4.8 | -23.9
CC12CC(NC(=O)N1c1cccc(C(=O)N3CCN(c4ccccc4)CC3)c1)c1ccccc1O2 (stereo not given) | -0.8 | 1.3 | x | x | -0.3 | -5.3
O=C1CC(NCc2ccccc2F)C(=O)N1c1ccccc1 (stereo not given) | -10.9 | -0.3 | -4.8 | 39.2* | -9.0 | -16.8
CCOc1ccccc1NC(=O)C1=C(C)NC(=O)NC1c1cccc(OC)c1OC (stereo not given) | -9.2 | -4.5 | 8.3 | 23.3* | 9.6 | 11.0
O=C(CN1C(=O)c2ccccc2S1(=O)=O)NCCSc1ccccc1 | -6.3 | -1.9 | -4.2 | 43.8* | -12.3 | -20.4
COc1cc(NCCCC(C)=NO)c2ncccc2c1 | x | -5.6 | x | x | x | x
CC1CCCCC1NS(=O)(=O)c1ccc(S(=O)(=O)NCc2ccncc2)cc1 (stereo not given) | -16.2 | -1.2 | 1.8 | 94.5 | -13.7 | 81.2*
Cc1nnc(Sc2nc(Sc3nnc(C)s3)nc(N3CCN(C)CC3)n2)s1 | 3.4 | -4.8 | 5.4 | 99.6 | 18.6 | -11.2
COc1ccc(NCc2cc3cc(OC)ccc3[nH]c2=O)cc1 | 29.8 | 87.5* | -5.0 | 93.8 | 2.6 | -9.8
CCCCc1ccc(S(=O)(=O)Nc2cc(OC)cc3cccnc23)cc1 | x | -4.8 | x | x | x | x
C/C(N)=C(/C#N)C(=O)CSc1nnc(NC(C)C)s1 | 1.5 | -5.0 | -3.3 | x | 5.0 | 10.6
O=C1OC(Nc2ccc(Br)cn2)c2ccccc21 (stereo not given) | 28.5 | -4.0 | -14.6 | 128.1 | 1.1 | -21.1
Fc1cc2nc(-c3ccncc3)[nH]c2cc1F | -6.5 | x | x | 95.3 | 23.8* | 5.8
COc1ccc(-n2nc3c(c2NC(=O)c2cc(Br)ccc2Cl)CS(=O)C3)cc1 (stereo not given) | -8.0 | -1.0 | 1.1 | x | 0.4 | -2.5
O=c1[nH]c2cc(C(F)(F)F)ccc2n1-c1cc(C(F)(F)F)ccc1O | x | 58.9* | x | x | x | x
O=C(Cc1ccc(F)cc1)Nc1c2c(nn1-c1cccc(Cl)c1)CS(=O)C2 (stereo not given) | -18.0 | -0.4 | 3.9 | 36.3* | 10.5 | -21.5
COc1ccc(C2=CC(c3ccc(Cl)cc3)n3cnnc3N2)cc1OC (stereo not given) | -14.3 | x | x | 40.2* | -1.8 | 26.3
O=C1c2ccccc2C(Nc2ccc3c(c2)OCO3)N1Cc1ccc2c(c1)OCO2 (stereo not given) | -3.4 | 51.0* | 2.6 | x | 6.0 | -2.0
COC1(c2cc(-c3ccccc3)nc(N)n2)CCCCC1 | -4.9 | -1.6 | 3.2 | x | 9.5 | 11.8
Cn1c(=O)n(CC(=O)NC2CCCCC2)c(=O)c2ccccc21 | -10.6 | -2.1 | 5.3 | 79.6 | 10.7 | 1.0
CCSC1(SCC)N=C(N)C2(C#N)C(c3ccccc3)NC(C)=C(C)C12C#N (stereo not given) | 1.7 | -2.5 | 2.0 | 96.4 | 3.1 | 1.7
CCOc1cc(C2C(C#N)=C(N)Oc3n[nH]c(-c4ccccc4)c32)ccc1O (stereo not given) | 65.1* | 0.8 | 2.3 | 80.5 | 3.4 | 13.7
Cc1ccc(NC(=O)CSc2nnc(Cc3cccn3C)n2-c2ccc(F)cc2)cc1 | -5.0 | 3.3 | 1.2 | x | 5.5 | 16.1
Cc1cccc(Nc2ncc3c(n2)CC(c2ccco2)CC3=O)c1 (stereo not given) | 3.1 | -2.3 | 7.1 | 81.4 | 4.7 | -2.8

Assay outcomes (PubChem BioAssay)
